This is an account of results in PubChem BioAssay.

A number with no mark means an inactive call. For some assays here: Measured potencies and affinities stand elsewhere. Active and inactive are the calls of the source. Unless noted, no rule for the calls is given here.

A short description of assay [1]: antimalarial activity against Dd2 strain (AID 2302;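 active = growth inhibition above 50% at the single 2 µM test dose, taken to imply half-maximal potency below 2 µM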;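 also: 0% = DMSO untreated growth and 100% = chloroquine plus artemisinin killed control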). Conditions: P. falciparum Dd2 in RBCs, LDH growth readout, 72 h; at 2 µM; hits give high values.
The nature of assay [2]: human hepatoma cell viability loss – ATP luminescence, cytotoxicity control for P. falciparum antimalarial project, primary screen (AID 2303;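 active = inhibition above 50%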;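 also: 0% = DMSO wells and 100% = digitonin-killed cells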). To be noted: HepG2 viability, 24-48 h, at 10 µM, hits give high values.
Assay [3] addresses L-lactate dehydrogenase (Plasmodium falciparum (isolate CDC / Honduras)) (UniProt Q27743). The experiment in a line: PfLDH activity inhibition – cell lysate, 3D7 strain, counter-screen for P. falciparum growth inhibition project (AID 2304).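 Also: 0% = vehicle and 100% = reference inhibitor.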 To be noted: P. falciparum 3D7 crude extract, LDH APAD/NBT absorbance; at 2 µM; hits give high values.
The nature of assay [4]: inhibition of 3D7 malaria parasite growth – strain 3D7 (AID 2306).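 Also: 0% = DMSO wells and 100% = chloroquine plus artemisinin control wells.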 To be noted: P. falciparum 3D7 erythrocytic growth, LDH absorbance, 72 h; at 2 µM; hits give high values.
Assay [5] deals with Calcium-dependent protein kinase 1 (Plasmodium falciparum (isolate 3D7)) (UniProt P62344). The experiment in a line: PfCDPK1 kinase inhibitors, biochemical, TCAMS library (AID 1159585; cut-off not given, nearly all actives have IC50 up to about 0.98 µM;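 also: inhibitors leave more ATP so luminescence rises with inhibition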). To be noted: recombinant PfCDPK1, Kinase-Glo ATP depletion luminescence.
Calcium-dependent protein kinase 1 (Plasmodium falciparum (isolate 3D7)), sequence (P62344 whole entry, looked up): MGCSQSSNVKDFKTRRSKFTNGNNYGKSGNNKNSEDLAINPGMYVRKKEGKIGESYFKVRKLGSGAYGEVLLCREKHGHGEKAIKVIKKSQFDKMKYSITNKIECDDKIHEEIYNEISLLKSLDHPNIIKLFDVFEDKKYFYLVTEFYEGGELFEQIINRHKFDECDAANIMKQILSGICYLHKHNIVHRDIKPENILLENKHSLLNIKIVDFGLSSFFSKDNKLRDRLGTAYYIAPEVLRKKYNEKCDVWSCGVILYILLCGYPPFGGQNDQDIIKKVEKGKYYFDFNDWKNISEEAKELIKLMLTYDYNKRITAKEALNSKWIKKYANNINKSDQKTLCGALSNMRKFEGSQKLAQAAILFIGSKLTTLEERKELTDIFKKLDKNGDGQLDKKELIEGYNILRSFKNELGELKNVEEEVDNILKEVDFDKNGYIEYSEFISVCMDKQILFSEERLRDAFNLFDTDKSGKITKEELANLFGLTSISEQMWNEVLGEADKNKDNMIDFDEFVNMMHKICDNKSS
Assay [6] addresses Plasmodium falciparum protein kinase 6 (PK6, PF3D7_1337100) (UniProt Q8IDW1). Briefly: PfPK6 kinase inhibitors, biochemical, TCAMS library (AID 1159586). To be noted: recombinant PfPK6, Kinase-Glo ATP depletion luminescence.
The target of assay [7] is Protein kinase 7 (PK7), Plasmodium falciparum 3D7 (PF3D7_0213400) (UniProt Q7YTF7). The experiment in a line: inhibition of Plasmodium PK7 catalytic activity – biochemical, TCAMS antimalarial set, Kinase-Glo luminescence (AID 1159587). To be noted: recombinant PfPK7, Kinase-Glo ATP depletion luminescence.
Protein kinase 7 (PK7), Plasmodium falciparum 3D7 (PF3D7_0213400), sequence (Q7YTF7 1-343): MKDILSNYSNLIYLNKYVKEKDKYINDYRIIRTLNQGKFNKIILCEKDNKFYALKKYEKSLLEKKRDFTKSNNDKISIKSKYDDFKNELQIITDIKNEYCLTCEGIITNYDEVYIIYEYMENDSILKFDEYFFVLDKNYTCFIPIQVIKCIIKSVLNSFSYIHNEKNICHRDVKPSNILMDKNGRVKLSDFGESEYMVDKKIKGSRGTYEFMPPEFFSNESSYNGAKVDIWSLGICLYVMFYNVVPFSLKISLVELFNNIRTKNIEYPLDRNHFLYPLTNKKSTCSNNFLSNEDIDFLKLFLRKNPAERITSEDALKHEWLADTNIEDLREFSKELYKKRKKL
For assay [8], the target named is Calcium-dependent protein kinase 4 (Plasmodium falciparum (isolate 3D7)) (UniProt Q8IBS5). The experiment in a line: PfCDPK4 kinase inhibitors, biochemical, TCAMS library (AID 1159588; cut-off not given, nearly all actives have IC50 up to about 0.91 µM). Conditions: recombinant PfCDPK4, Kinase-Glo ATP depletion luminescence.
Calcium-dependent protein kinase 4 (Plasmodium falciparum (isolate 3D7)), sequence (Q8IBS5 whole entry, looked up): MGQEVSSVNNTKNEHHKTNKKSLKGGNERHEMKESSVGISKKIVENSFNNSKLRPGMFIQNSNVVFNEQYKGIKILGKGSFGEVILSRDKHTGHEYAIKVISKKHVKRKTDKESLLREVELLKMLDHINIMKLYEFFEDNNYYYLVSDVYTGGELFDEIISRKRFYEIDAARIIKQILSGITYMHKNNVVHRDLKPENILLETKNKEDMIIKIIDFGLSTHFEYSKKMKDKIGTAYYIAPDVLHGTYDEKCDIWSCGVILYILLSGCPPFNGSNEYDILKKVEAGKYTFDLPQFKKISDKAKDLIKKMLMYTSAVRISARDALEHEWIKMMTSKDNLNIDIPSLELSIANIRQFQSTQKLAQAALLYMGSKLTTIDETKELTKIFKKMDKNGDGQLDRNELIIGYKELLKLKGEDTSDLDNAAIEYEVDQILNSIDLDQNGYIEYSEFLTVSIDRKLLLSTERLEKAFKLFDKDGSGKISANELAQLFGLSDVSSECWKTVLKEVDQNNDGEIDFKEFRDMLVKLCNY

L-lactate dehydrogenase (Plasmodium falciparum (isolate CDC / Honduras)), sequence (Q27743 whole entry, looked up): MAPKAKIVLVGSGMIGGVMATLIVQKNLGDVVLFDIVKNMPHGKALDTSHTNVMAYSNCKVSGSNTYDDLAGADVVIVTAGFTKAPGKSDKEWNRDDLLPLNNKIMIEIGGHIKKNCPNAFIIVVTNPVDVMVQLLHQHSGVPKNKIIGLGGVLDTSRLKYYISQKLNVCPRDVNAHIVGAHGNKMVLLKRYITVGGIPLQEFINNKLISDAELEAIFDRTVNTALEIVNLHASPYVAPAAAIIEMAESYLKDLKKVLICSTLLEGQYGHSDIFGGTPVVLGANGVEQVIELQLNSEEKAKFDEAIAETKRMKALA
Plasmodium falciparum protein kinase 6 (PK6, PF3D7_1337100), sequence (Q8IDW1 1-305): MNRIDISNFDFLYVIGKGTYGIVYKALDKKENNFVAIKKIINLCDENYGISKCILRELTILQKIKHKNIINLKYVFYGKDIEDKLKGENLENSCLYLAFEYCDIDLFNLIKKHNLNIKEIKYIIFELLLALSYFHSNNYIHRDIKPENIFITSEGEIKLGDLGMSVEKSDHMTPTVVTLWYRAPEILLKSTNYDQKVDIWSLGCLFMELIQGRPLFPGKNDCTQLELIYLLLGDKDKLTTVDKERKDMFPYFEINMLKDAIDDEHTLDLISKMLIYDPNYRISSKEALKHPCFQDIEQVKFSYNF

For `COc1ccc(CNC(=O)c2cc3c(=O)n4ccccc4nc3n(CCc3ccccc3)c2=N)cc1`, the figures for the growth inhibition in assay [1] and in assay [4] were 22% and 99% (active), respectively. The figures for the inhibition in assay [2] and in assay [3] were 26% and -4%, respectively. The outcome in assay [5], in assay [6], in assay [7] and in assay [8] was inactive.

For the molecule `Cc1cc(-c2ccc(NC(=O)N3CCc4cc(Br)c(N5CCN(C)CC5)cc43)cc2)ccc1C#N`, the values for the growth inhibition in assay [1] and in assay [4] were 56% (active) and 99% (active), respectively. For the same molecule, the inhibition in assay [2] was 100% (active); in assay [3], 0%. Also, the result in assay [5], in assay [6], in assay [7] and in assay [8] was inactive.

As to `COc1ccc(C(=O)O)cc1OCc1ccccc1`, the growth inhibition in assay [1] was -3%; in assay [4], 99% (active). Further, the figures for the inhibition in assay [2] and in assay [3] were -3% and 3%, respectively. For the same molecule, the result in assay [5], in assay [6], in assay [7] and in assay [8] was inactive.

In the case of `CCc1nc(N)nc(N)c1-c1ccccc1`, the growth inhibition in assay [1] was 1%; in assay [4] it was 92% (active). Besides, the inhibition is 53% (active) in assay [2] and -2% in assay [3]. In addition, the outcome in assay [5], in assay [6], in assay [7] and in assay [8] was inactive.

Take `CS(=O)(=O)c1ccc(-c2cnc(N)c(-c3cccc(O)c3)c2)cc1`: the values for the growth inhibition in assay [1] and in assay [4] were 97% (active) and 98% (active), respectively. In addition, the inhibition in assay [2] is 48%; in assay [3] it was -3%. Further, the result in assay [5], in assay [6], in assay [7] and in assay [8] was inactive.

Regarding `CN(C)CCOc1ccc2c(=O)cc(CCc3cccc(F)c3F)n(CC(=O)N(C)Cc3ccc(-c4ccc(C(F)(F)F)cc4)cc3)c2c1`, the growth inhibition was 60% (active) in assay [1] and 90% (active) in assay [4]. The results for the inhibition in assay [2] and in assay [3] were 33% and 2%, respectively. Besides, the outcome in assay [5], in assay [6], in assay [7] and in assay [8] was inactive.

In the case of `Cc1cccc2[nH]c(-c3cccc(-c4cccc(NC(=O)c5cccnc5)c4)c3)nc12`, the values for the growth inhibition in assay [1] and in assay [4] were 56% (active) and 101% (active), respectively. The results for the inhibition in assay [2] and in assay [3] were 28% and -5%, respectively. For the same molecule, the result in assay [5], in assay [6], in assay [7] and in assay [8] was inactive.

`CC(C)(C)OC(=O)c1c(NC(=O)/C=C/c2ccc(O)c(O)c2)sc2c1CCCC2`: the growth inhibition in assay [1] is 77% (active); in assay [4], 97% (active). In addition, the results for the inhibition in assay [2] and in assay [3] were 4% and 2%, respectively. Further, the result in assay [5], in assay [6], in assay [7] and in assay [8] was inactive.

As to `COc1ccc2nc3ccccc3c(NCCN3CCN(C)CC3)c2c1`, the growth inhibition in assay [1] is 10%; in assay [4], 81% (active). For the same molecule, the results for the inhibition in assay [2] and in assay [3] were 11% and 1%, respectively. The outcome in assay [5], in assay [6], in assay [7] and in assay [8] was inactive.

As for `Cc1cccc(CNc2nc(C)cc(N[C@@H](CC(C)C)C(=O)NCc3cccc(F)c3)n2)c1`, the values for the growth inhibition in assay [1] and in assay [4] were 32% and 91% (active), respectively. Besides, the inhibition in assay [2] was 13%; in assay [3], -3%. In addition, the result in assay [5], in assay [6], in assay [7] and in assay [8] was inactive.

For `O=C(NC1CCCCN(Cc2ccccc2O)C1)c1cc(F)cc(F)c1` (configuration not stated), the results for the growth inhibition in assay [1] and in assay [4] were 52% (active) and 89% (active), respectively. The inhibition is 7% in assay [2] and 0% in assay [3]. Besides, the result in assay [5], in assay [6], in assay [7] and in assay [8] was inactive.

For `Cc1cc(C(F)(F)F)n2nc(C(=O)N(C)Cc3cncn3Cc3ccc(F)cc3)cc2n1`, the growth inhibition is 96% (active) in assay [1] and 101% (active) in assay [4]. The inhibition in assay [2] was -1%; in assay [3], 0%. Besides, the result in assay [5], in assay [6], in assay [7] and in assay [8] was inactive.

Take `COc1ccc(C(=O)NCc2ccc(N)nc2C)cc1Nc1ncc(-c2cccc(N(C)C)c2)cn1`: the figures for the growth inhibition in assay [1] and in assay [4] were 68% (active) and 89% (active), respectively. Besides, the inhibition was 9% in assay [2] and -1% in assay [3]. Moreover, the result in assay [5], in assay [6], in assay [7] and in assay [8] was inactive.

Turning to `CCNC(=O)N[C@@H]1CN[C@@H](C#Cc2cc3c(Nc4ccc(OCc5cccc(F)c5)c(Cl)c4)ncnc3s2)C1`, the results for the growth inhibition in assay [1] and in assay [4] were 27% and 85% (active), respectively. Further, the inhibition is -2% in assay [2] and 0% in assay [3]. Further, the result in assay [5], in assay [6], in assay [7] and in assay [8] was inactive.

As to `COc1ccc2nccc([C@@H](O)CN3CC[C@H](NCc4nc5c(cc4Cl)OCC(=O)N5)[C@H](F)C3)c2c1`, the growth inhibition in assay [1] is 29%; in assay [4], 84% (active). The inhibition in assay [2] and in assay [3] was 4% each time. The result in assay [5], in assay [6], in assay [7] and in assay [8] was inactive.

As to `CCc1cc2c(cc1OCCN(C)C)N(C(=O)Nc1ccc(-c3ccncc3)c(Cl)c1)CC2`, the growth inhibition in assay [1] is 7%; in assay [4], 95% (active). The inhibition in assay [2] was 18%; in assay [3] it was -1%. Further, the result in assay [5], in assay [6], in assay [7] and in assay [8] was inactive.

Consider `CCCCn1c(N)c(N(Cc2ccco2)C(=O)C=Cc2cc(OC)c3c(c2)OCCO3)c(=O)[nH]c1=O`, for which the growth inhibition is 94% (active) in assay [1] and 85% (active) in assay [4]. The values for the inhibition in assay [2] and in assay [3] were 4% and 2%, respectively. Moreover, the outcome in assay [5], in assay [6], in assay [7] and in assay [8] was inactive.

With `CCN(C(=O)NC)[C@@H]1c2cc(C#N)ccc2OC(C)(C)[C@H]1O`, the values for the growth inhibition in assay [1] and in assay [4] were 2% and 96% (active), respectively. Besides, the inhibition in assay [2] is 3%; in assay [3], -8%. Besides, the result in assay [5], in assay [6], in assay [7] and in assay [8] was inactive.

For the molecule `Cc1ccc(-c2noc(=O)n2CC(=O)Nc2ccccc2-c2ccccc2)cc1`, the results for the growth inhibition in assay [1] and in assay [4] were 86% (active) and 100% (active), respectively. For the same molecule, the results for the inhibition in assay [2] and in assay [3] were -1% and 2%, respectively. Besides, the outcome in assay [5], in assay [6], in assay [7] and in assay [8] was inactive.
